# ANO1 block: blocks the mouse calcium-activated chloride channel TMEM16A. normalized B-score (activity score, 25-100; higher = stronger inhibition) at 10 µM. HEK293 TMEM16A/YFP iodide influx fluorescence, ionomycin. actives 1.2% (n = 310,000). Q8BHY3. AID 588511;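 active = ratio plate-corrected score three or more library SD toward inhibition, starting fluorescence score within five deviations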;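 also: score derived from kinetic fluorescence span divided by baseline fluorescence per well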
# Target sequence (Q8BHY3 whole entry, looked up): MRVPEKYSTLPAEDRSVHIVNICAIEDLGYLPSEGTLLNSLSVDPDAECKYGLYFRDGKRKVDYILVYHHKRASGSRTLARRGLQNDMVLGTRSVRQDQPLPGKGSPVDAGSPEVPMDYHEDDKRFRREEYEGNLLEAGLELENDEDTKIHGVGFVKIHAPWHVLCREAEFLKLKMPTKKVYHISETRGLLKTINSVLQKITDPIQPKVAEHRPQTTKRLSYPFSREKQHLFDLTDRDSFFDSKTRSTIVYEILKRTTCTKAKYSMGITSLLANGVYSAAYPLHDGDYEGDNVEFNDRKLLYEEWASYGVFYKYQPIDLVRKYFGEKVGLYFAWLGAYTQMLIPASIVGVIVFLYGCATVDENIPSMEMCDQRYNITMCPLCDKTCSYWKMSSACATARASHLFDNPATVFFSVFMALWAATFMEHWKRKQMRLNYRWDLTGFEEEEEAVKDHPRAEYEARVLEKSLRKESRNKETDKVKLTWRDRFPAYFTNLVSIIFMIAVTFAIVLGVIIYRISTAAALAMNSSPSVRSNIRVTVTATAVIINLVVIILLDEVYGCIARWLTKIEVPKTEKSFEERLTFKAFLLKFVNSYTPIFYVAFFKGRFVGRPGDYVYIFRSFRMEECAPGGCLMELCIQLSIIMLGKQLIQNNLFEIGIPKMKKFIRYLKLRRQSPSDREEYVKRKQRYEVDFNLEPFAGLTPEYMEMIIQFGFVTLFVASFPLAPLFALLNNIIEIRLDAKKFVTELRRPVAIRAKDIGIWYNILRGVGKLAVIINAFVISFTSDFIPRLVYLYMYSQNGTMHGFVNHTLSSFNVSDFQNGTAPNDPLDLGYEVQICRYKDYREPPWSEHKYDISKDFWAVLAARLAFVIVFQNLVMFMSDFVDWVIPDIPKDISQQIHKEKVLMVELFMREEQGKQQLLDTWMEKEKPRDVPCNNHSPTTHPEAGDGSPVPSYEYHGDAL
# m5-HT2A agonist: mouse HTR2A agonism via beta-arrestin recruitment; CHO-K1 mHTR2A beta-arrestin complementation, luminescence; percent of 30 µM serotonin response; AID 624169; activation, % at 7.6 µM; actives 0.66% (n = 360,000);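 active = activation above a run cutoff, the mean activation of all tested compounds plus 3 SD, cut at about 14% in these data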;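 also: 0% = plate median of compound wells and 100% = 30 µM serotonin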
# TLR9-MyD88 inh: TLR9-MyD88 interaction inhibition | Q9NR96+Q99836 | CHO BLA complementation TLR9-MyD88, CCF4 FRET ratio | inhibition, % at 4.98 µM | actives 0.21% (n = 340,000) | AID 504734;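 active = inhibition above the mean over all tested compounds plus 3 SD, cut at about 21% in these data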;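 also: 0% = DMSO only wells and 100% = clavulanate BLA inhibitor control wells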
# NOD2-RIPK2 inh: blocks binding of human NOD2 to RIPK2; O43353; CHO BLA complementation NOD2-RIPK2, CCF4 ratio; actives 0.38% (n = 360,000); inhibition, % at 4.98 µM; in the data active = inhibition above about 21%;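 also: 0% = vehicle only and 100% = reference blocker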
# ANO1 activ: activators or potentiators of mouse TMEM16A chloride channel | Q8BHY3 | HEK293 TMEM16A/YFP-H148Q/I152L, iodide quench fluorescence; hits give low values | B-score at 10 µM | actives 0.3% (n = 340,000) | AID 623877;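 active = fluorescence-ratio B-score plate-corrected deviation score at least 3 library SD below zero, with starting fluorescence score within 5 deviations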;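 also: channel opened by trigger with iodide after compound preincubation; score built on the fluorescence ratio of max minus min over baseline; more negative score means more quench and so TMEM16A activation or potentiation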
# TLR4-MyD88 BLA: inhibitors of human TLR4-MyD88 binding; O00206+Q99836; HeLa CL3-4 TLR4/MyD88 BLA complementation, FRET ratio; inhibition, % at 8.4 µM; actives 0.18% (n = 200,000); AID 861; in the data active = inhibition above about 25%;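 also: 0% = vehicle and 100% = reference inhibitor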
# NOD2-RIPK2 conf: confirmation of human NOD2-RIPK2 interaction inhibitors; AID 624370; inhibition, % at 4.98 µM; shares compounds with NOD2-RIPK2 inh; CHO cells, NOD2-RIPK2 BLA complementation, CCF4 FRET; actives 70% (n = 1,200);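 active = mean inhibition across replicates above a set limit taken from the earlier primary screen, cut at about 21% in these data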;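 also: 0% = DMSO-only wells and the high end = clavulanate BLA-blocked wells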
# NOD2 BLA counter: counter-screen for NOD2-RIPK2 interaction inhibitors: BLA reporter | CHO BLA reporter, CCF4 FRET ratio, counterscreen | shares compounds with NOD2-RIPK2 inh | inhibition, % at 4.98 µM | actives 57% (n = 1,200);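 active = mean inhibition above the low-control mean inhibition plus three low-control SD, cut at about 11% in these data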;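 also: 0% = DMSO only wells and 100% = clavulanate high control wells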
# * hit, by the source's call; i = inactive; nt = no result given; ! = a repeat was not active. This is a sample that favours compounds with a hit; in the whole collection about 2.4% have one here.
SMILES,ANO1 block,m5-HT2A agonist,TLR9-MyD88 inh,NOD2-RIPK2 inh,ANO1 activ,TLR4-MyD88 BLA,NOD2-RIPK2 conf,NOD2 BLA counter
CCOC(=O)c1c(CN2CCNCC2)nc2ccc(Cl)cc2c1-c1ccccc1,nt,-10,-7,21*,i,nt,19,-3
COCC(=O)O[C@]1(CCN(C)CCCc2nc3ccccc3[nH]2)CCc2cc(F)ccc2[C@@H]1C(C)C,i,-3,-10,25*,i,nt,20,-3
Cc1ccc(NC(=O)c2ccccc2)cc1,i,-1,1,4,i,9,nt,nt
Cc1ccc(OCc2n[nH]c(=S)n2Cc2ccccc2)cc1,i,-5,-2,-5,i,-7,nt,nt
COc1cccc(-c2coc3c(C)c4oc(=O)c(CC(=O)O)c(C)c4cc23)c1,i,0,-7,5,i,nt,nt,nt
CN(C)CCC(=O)N1C/C(=C/c2ccccc2)C(=O)/C(=C\c2ccccc2)C1,nt,-6,3,61*,i,nt,55*,-1
Cc1cc(C)c2sc(N(CCCN(C)C)C(=O)c3ccc(S(=O)(=O)N4CCc5ccccc5C4)cc3)nc2c1,i,0,14,24*,i,nt,30*,17*
CN(C)c1ccc(/C=C/C(=O)c2ccc3c(c2)OCO3)cc1,nt,-7,19,55*,nt,nt,48*,55*
Cc1cc(C)n2nc(SCC(=O)Nc3ccccc3)nc2n1,i,-6,6,-11,i,-14,nt,nt
CC(=O)Nc1ccc(N2C(=O)c3cccc4c(O)ccc(c34)C2=O)cc1,i,9,17,27*,i,nt,25*,28*
CC(=O)Nc1c2c(nn1-c1ccccc1C)CSC2,i,0,2,-3,i,nt,nt,nt
CCOC(=O)C1(C)CCCCN1C(=O)c1ccccc1OC (configuration not stated),nt,-2,nt,9,nt,nt,nt,nt
CCN(c1cccc(C)c1)S(=O)(=O)c1csc(C(N)=O)c1,i,3,4,-10,i,nt,nt,nt
O=C(Nc1ccc(S(=O)(=O)N2CCCCCC2)cc1)c1[nH]ncc1[N+](=O)[O-],i,-1,26*,29*,i,nt,14,10
CCCCc1c(C)nn(-c2nnc3c4ccccc4n(C)c3n2)c1C,i,5,-5,5,i,-17,nt,nt
CCCc1c(-c2ccc(Cl)cc2)ncn1CCc1ccccc1OC,nt,-7,nt,7,nt,nt,nt,nt
FC(F)(F)c1ccccc1-c1ccc2nncn2c1,nt,-1,nt,23*,nt,nt,-6,0
O=c1oc2cc(O)ccc2cc1-c1nc2ccccc2o1,nt,-2,nt,57*,nt,nt,54*,68*
Cc1ccc(O)c(C2=Nc3ccccc3N=C(c3ccco3)C2)c1,i,0,12,23*,i,-4,8,46*
COc1ccc(NC(=O)CC2C(=O)N(c3ccc(OC)cc3)C(=S)N2NC(=O)c2cccc(F)c2)cc1 (configuration not stated),i,-3,7,22*,i,-18,5,-3
COc1ccc(C(=O)/C=C/C(=O)N(CC(=O)NC2CCCCC2)Cc2cccs2)c(O)c1,i,-10,18,74*,i,24,85*,17*
CC1=CC(=O)C=C(C)C1=NOS(=O)(=O)c1ccccc1,nt,-10,-1,27*,i,2,31*,-4
Cc1ccc([N+](=O)[O-])cc1N(CC(=O)NC1CCCC1)S(C)(=O)=O,i,9,0,-1,i,13,nt,nt
CC1=CC(=O)C(C(C)C)=C/C1=N/OS(=O)(=O)c1ccccc1,100*,0,6,59*,-6.5*,nt,37*,0
CCN(CC)c1ccc(C=C(c2nnnn2-c2ccccc2)c2nnnn2-c2ccccc2)cc1,i,-4,3,27*,i,2,30*,30*
SMILES,ANO1 block,m5-HT2A agonist,TLR9-MyD88 inh,NOD2-RIPK2 inh,ANO1 activ,TLR4-MyD88 BLA,NOD2-RIPK2 conf,NOD2 BLA counter
CCn1cc(CCC(=O)NC(C)c2ccccc2)c2ccccc21 (configuration not stated),i,-1,-5,-18,i,nt,nt,nt
CC(=O)Nc1cccc(-c2cc(-c3c(Cl)cccc3Cl)no2)c1,i,0,-13,3,i,nt,nt,nt
COc1ccc(/C=C2/CCC(CN3CCOCC3)C2=O)cc1 (configuration not stated),nt,-3,-6,34*,i,nt,92*,18*
CCOC(=O)N1CCC(NC(=O)c2ccc3c(c2)N=C(C)c2c(C)ccc(C)c2S3)CC1,i,-10,14,24*,i,nt,16,-1
CC(C)NS(=O)(=O)c1ccc(OCC(=O)N2CCCC2)c(Cl)c1,i,2,2,-12,i,8,nt,nt
Cc1ccc(-c2csc(=Nc3cccnc3)n2CCCN2CCCC2=O)cc1C,i,-5,8,-15,i,-19,nt,nt
COc1cc(NC(=O)N[C@@H](CCSC)C(=O)O)cc(OC)c1,i,3,-5,0,i,nt,nt,nt
O=c1c(N=Nc2ccc(O)cc2)c(-c2ccccc2)[nH]n1-c1ccc([N+](=O)[O-])cc1,i,0,-4,-5,i,1,nt,nt
COc1ccc(OC)c(N=c2oc3c(OC)cccc3cc2C(=O)NCc2ccco2)c1,i,3,-2,-6,i,nt,nt,nt
CCO[C@H]1OC(C(=O)NCc2ccccc2)=C[C@@H](c2ccc(Br)cc2)[C@@H]1CCCO,i,5,0,29*,i,3,-20,-5
O=[N+]([O-])c1cnc(Sc2ccncn2)c([N+](=O)[O-])c1,nt,-2,5,-3,nt,nt,nt,nt
O=C(NN1CCOCC1)c1ccccc1F,i,6,-3,-9,i,nt,nt,nt
CC(C)(C)NC(=O)C(c1ccc(C(F)(F)F)cc1)n1c(=O)c(-c2cc3ccccc3[nH]2)nc2ccccc21 (configuration not stated),nt,10,nt,45*,nt,nt,41*,66*
O=[N+]([O-])c1c(NCCCO)cc(Sc2nc3ccccc3s2)c2nonc12,i,-2,40*,92*,i,12,82*,29*
Cc1ccc(S(=O)(=O)N2CCN(C(=O)COc3ccc(C)nc3[N+](=O)[O-])CC2)c(C)c1,i,2,-1,-9,i,-15,nt,nt
CC(C)c1nnc(SCC(=O)Nc2ccc3c(c2)OCCO3)n1C,i,4,2,1,i,nt,nt,nt
CCCn1cnc2c(SCCc3ccccc3)nc(N)nc21,nt,-1,4,4,i,nt,nt,nt
